# The sample as a whole holds a higher share of hits than the screen did.
# CD40 NFkB inh: CD40 pathway inhibition in BL2 cells; BL2 NF-kB luciferase reporter, CD40L-induced, 4 h; inhibition, % at 10 µM; 0.94% of 83,000 active; AID 1053188;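 active means mean inhibition of at least 50% with a set share of replicates also reaching that level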;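 further: 0% = neutral control wells and 100% = IKK inhibitor VII at 50 µM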
# * = called active by the depositor; ! = not active in a repeat; [ ] = dose if it differs, or a comment.
SMILES,CD40 NFkB inh
CC1=CC2OC3CC4OC(=O)C=CC=CC(=O)OCCC(C)C(O)C(=O)OCC2(CC1O)C4(C)C31CO1 (stereo unspecified),103*
Cc1ccc(OC(=O)N(C)C[C@H]2OCc3ccccc3-c3c(n(C)c4ccccc34)C(=O)N([C@@H](C)CO)C[C@@H]2C)cc1,31[25 µM]
COC(=O)[C@H]1[C@H](CO)[C@H]2Cn3c(ccc(-c4ccc(F)cc4)c3=O)[C@@H]1N2C(C)=O,8[25 µM]
CC12CCC3C(CCC4C(=O)C(=O)CCC43C)C1CCC2=O (stereo unspecified),4[25 µM]
C=CCN1CCC23c4c5ccc(O)c4OC2/C(=N\NC(=O)c2ccccc2)CCC3(O)C1C5 (stereo unspecified),-12[25 µM]
CC(C)NC(=O)N1C[C@@H]2N[C@H](C1)C2c1ccccc1 (stereo partly specified),-3
CC=Cc1ccc2n(c1=O)C[C@@H]1[C@@H](CO)[C@H](C(=O)OC)[C@H]2N1S(=O)(=O)c1ccccc1C (mixture of isomers),0[25 µM]
O=C(O)[C@H]1[C@H](CO)[C@H]2Cn3c(ccc(-c4ccc(F)cc4)c3=O)[C@@H]1N2CC1CCCC1,7
COc1ccc2[nH]cc(CCN)c2c1,-4
C=CCN1[C@@H]2CN(C(=O)NC(C)C)C[C@H]1C2c1ccccc1 (stereo partly specified),-2
O=C(O)[C@H]1[C@H](CO)[C@H]2Cn3c(ccc(C4=CCCCC4)c3=O)[C@@H]1N2C(=O)Cc1ccccn1,1[25 µM]
CCOP(=O)(CCP(=O)(OCC)OCC)OCC.C[CH2][Sn]([Cl])([Cl])[CH2]C,59*
O=C(O)C[C@@H]1CC[C@H]2NC[C@H](O)COC[C@@H]2O1,0[25 µM]
O=C1CC[C@@]2(O)[C@H]3Cc4ccc(O)c5c4[C@@]2(CCN3CC2CC2)[C@H]1O5,-6
CN1[C@@H]2CN(S(C)(=O)=O)C[C@H]1C2c1ccccc1 (stereo partly specified),4
O=C(Cc1ccccn1)N1CCCCN2[C@@H](CO)[C@@H](c3ccc(Br)cc3)[C@@H]2C1,-4[25 µM]
COc1ccc(CC2C(=O)NC(C)C(=O)N(C)C3C(=O)N(C)C(Cc4ccc(O)c(c4)Oc4ccc(cc4)C3O)C(=O)NC(C)C(=O)NC(C)C(=O)N2C)cc1 (stereo unspecified),124*
O=C(O)[C@H]1[C@H](CO)[C@H]2Cn3c(ccc(-c4ccccc4F)c3=O)[C@@H]1N2C(=O)Nc1ccccc1,-8[25 µM]
NC(N)=N/N=C/c1cn(-c2ccccc2)nc1-c1cccs1,87*
C[C@H]1CCCC(=O)CCC/C=C/c2cc(O)cc(O)c2C(=O)O1,43*
C/C=C/c1ccc(C2[C@@H]3CN(C(=O)C4CCC4)C[C@H]2N3)cc1 (stereo partly specified),10
COc1cccc(-c2ccc3n(c2=O)C[C@H]2[C@H](CO)[C@@H](C(=O)O)[C@@H]3N2Cc2ccccc2F)c1,5[25 µM]
Cc1ccc(OC(=O)N(C)C[C@@H]2OCc3ccccc3-c3c(n(C)c4ccccc34)C(=O)N([C@@H](C)CO)C[C@@H]2C)cc1,15[25 µM]
C/C=C/c1ccc(C2[C@@H]3CN(C(=O)c4cnccn4)C[C@H]2N3)cc1 (stereo partly specified),0
Oc1ccc2c3c1OC1c4[nH]c5ccccc5c4CC4(O)C(C2)N(CC2CC2)CCC314 (stereo unspecified),-18[25 µM]
SMILES,CD40 NFkB inh
CC12CCC3C(CCC4(O)CC(O)CCC34C=NO)C1(O)CCC2C1=COC(=O)C1 (stereo unspecified),56*
C/C=C/c1ccc(C2[C@H]3CNC[C@@H]2N3CC2CC2)cc1 (stereo partly specified),-5[25 µM]
COc1cccc(-c2ccc([C@H]3[C@H](CO)N4CCCCN(C(=O)Cc5ccncc5)C[C@@H]34)cc2)c1,-10[25 µM]
CN1[C@@H]2CN(CC3CC3)C[C@H]1C2c1ccc(Br)cc1 (stereo partly specified),-14
CN1[C@@H]2Cn3c(cccc3=O)[C@H]1[C@@H](C(=O)NCC1CC1)[C@@H]2CO,-1[25 µM]
C[C@@H]1CN([C@H](C)CO)C(=O)c2c(c3ccccc3n2C)-c2ccccc2CO[C@@H]1CN(C)C(=O)Oc1ccccc1,21
CN1[C@@H]2CN(S(C)(=O)=O)C[C@H]1C2c1ccc(Br)cc1 (stereo partly specified),28*!
CCOC(=O)c1ncn2c1C1CCCN1C(=O)c1cc(OC)ccc1-2 (stereo unspecified),4[25 µM]
COc1ccc(OC(=O)N(C)C[C@@H]2OCc3ccccc3-c3c(n(C)c4ccccc34)C(=O)N([C@@H](C)CO)C[C@H]2C)cc1,38
C[C@H]1CN([C@@H](C)CO)C(=O)c2c(c3ccccc3n2C)-c2ccccc2CO[C@H]1CN(C)C(=O)Oc1ccccc1,11
CN(C)CC#Cc1ccc([C@@H]2[C@H](CO)N3CCCCN(C(=O)Cc4ccccn4)C[C@@H]23)cc1,-7[25 µM]
